# Rows were chosen to be rich in hits. Some 2% of all compounds tested hit in one or more screens of this group.
# ADAM17 inh – inhibits human ADAM17; P78536; recombinant ADAM17, EDANS/DABCYL FRET peptide cleavage; inhibition, % at 6.95 µM; 370,000 tested, 0.83% active; AID 720648;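 active = inhibition above the mean of compounds lying between control limits plus 3 SD, set per campaign, cut at about 8.5% in these data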
# NPR2 activator – GC-B (human) receptor activation; P20594; HEK293-GC-B cells, CNP EC30, cGMP TR-FRET; 0% at EC30 CNP, 100% saturating CNP; activation, % at 10 µM; 370,000 tested, 0.11% active;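 active = activation at 10 µM reaching about 35% in either raw or pattern-adjusted values, limit read from the data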
# FAS TE block – blocks the thioesterase domain of human fatty acid synthase; 360,000 tested, 0.67% active; recombinant FAS-TE, OMFH fluorogenic substrate, fluorescence endpoint; inhibition, % at 15 µM; P49327;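 active = compounds whose normalised, plate-corrected inhibition of enzyme fluorescence in the single-dose primary screen is 50% or more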
# ADAM10 inh – inhibitors of human ADAM10; O14672; recombinant ADAM10, EDANS/DABCYL FRET peptide cleavage, 3 h; inhibition, % at 7 µM; 370,000 tested, 0.62% active; AID 720582;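 active = inhibition above a per-campaign cutoff equal to the mean of compounds falling between control-based bounds plus 3 SD, cut at about 20% in these data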
# Target sequence (O14672 214-748 limits assumed): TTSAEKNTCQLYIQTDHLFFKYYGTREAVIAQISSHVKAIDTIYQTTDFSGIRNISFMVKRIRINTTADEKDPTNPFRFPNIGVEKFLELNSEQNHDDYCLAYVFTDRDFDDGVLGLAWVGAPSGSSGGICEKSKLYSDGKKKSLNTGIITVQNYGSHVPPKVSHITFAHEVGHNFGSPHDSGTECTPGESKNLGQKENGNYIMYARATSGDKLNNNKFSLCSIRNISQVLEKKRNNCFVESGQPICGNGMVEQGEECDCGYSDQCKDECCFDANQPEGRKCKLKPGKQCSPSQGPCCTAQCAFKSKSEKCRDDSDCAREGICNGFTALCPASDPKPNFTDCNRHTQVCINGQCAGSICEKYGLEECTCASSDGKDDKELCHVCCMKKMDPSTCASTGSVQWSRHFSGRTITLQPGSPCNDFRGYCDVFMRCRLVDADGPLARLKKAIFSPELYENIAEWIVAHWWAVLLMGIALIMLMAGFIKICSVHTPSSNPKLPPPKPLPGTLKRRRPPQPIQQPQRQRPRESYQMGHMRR
# GC-A act – GC-A (human) enzyme activation; P16066; HEK293 GC-A cells, cGMP TR-FRET, EC30 ANP; 0% at EC30 ANP, 100% saturating ANP; activation, % at 10 µM; 370,000 tested, 0.14% active; in the data active = activation above about 40%
# Numbers stand for hits; . = inactive; / = no result given.
SMILES,ADAM17 inh,NPR2 activator,FAS TE block,ADAM10 inh,GC-A act
O=C(N/C(=C\c1ccc(Cl)cc1)C(=O)N1CCOCC1)c1ccc([N+](=O)[O-])cc1,.,.,89.3,.,.
COc1cccc(-c2cc(C(C)=O)c3n(c2=O)CCC3)c1OC,.,.,/,.,.
CC(C)(C)N(Cc1cn(CC2CCCCC2)nn1)S(=O)(=O)c1ccc(F)cc1Br,.,.,/,.,.
CCCC1CCC2(CCCN2CCOC(=S)Nc2ccccc2Br)CC1 (centres undefined),.,.,/,.,.
O=C1CSc2ccc(C(=O)N3CCCC(C(=O)N4CCOCC4)C3)cc2N1 (centres undefined),.,.,/,.,.
Cc1ccc(NC(=S)NNC(=O)CCn2cc(C)cn2)cc1,.,.,.,.,.
O=C1OCCC1Sc1nnc(-c2ccc(Br)cc2)o1 (centres undefined),.,.,.,.,66
CCOC(=O)c1ccc(NC(=O)c2ccc(CN3CCc4ccccc4C3)cc2)cc1,.,.,.,.,.
O=C(NCc1c(F)cccc1F)C1C2C=CC3(CN(Cc4ccccc4)C(=O)C13)O2 (centres undefined),.,.,/,.,.
O=C1C(=O)N(Cc2ccc(-c3ccc(F)nc3)cc2)c2ccc(OC(F)(F)F)cc21,.,.,/,.,.
COc1cccc(C2c3[nH]c4ccccc4c3C[C@H]3C(=O)N(c4ccccc4C(=O)N4CCC(C(=O)O)CC4)C(=O)N23)c1 (some centres undefined),.,51,.,.,.
Cc1ccccc1Nc1c(-c2ccc(N3CCOCC3)cc2)nc2cnccn12,.,.,.,.,.
COC(=O)COc1ccc2c(-c3ccc(OC)cc3)cc(=O)oc2c1,.,.,.,.,61
CCOC(=O)CSc1nnc(-c2ccc(Cl)cc2Cl)o1,.,.,.,.,67
NC(=S)N/N=C1\CC(c2ccc3c(c2)OCCO3)Oc2ccc(F)cc21 (centres undefined),.,42,.,.,.
O=C(CSc1nc2ccccc2n1Cc1ccccc1)NN=C/C=C/c1ccccc1,.,.,/,.,.
Cc1ccc(-c2cc(-c3nnc(SCc4cccc5ccccc45)n3N)[nH]n2)cc1,.,.,/,.,.
CC(C)(C)OC(=O)NCCCCCNC(=O)c1[nH]cnc1C(=O)N[C@@H](CCCCNC(=O)OC(C)(C)C)C(=O)OC(C)(C)C,/,/,68.4,/,/
CC(=O)c1ccc(NC(=O)CSc2nc(Nc3ccccc3)nc(N3CCOCC3)n2)cc1,.,.,.,.,.
COC(=O)[C@]12C[C@H](CC(=O)NCCc3ccccc3OC)C(=O)N(Cc3ccc(Cl)cc3Cl)C1=C[C@H](C1CCCC1)O[C@@H]2C,.,.,/,.,.
CN1C(=O)C[C@@](C#N)(C(=O)Nc2nc3ccc(F)cc3s2)[C@H]1c1ccccc1,.,.,/,.,.
CCN1CCN(c2cc(C)c3cc(NC(=O)c4ccc(OC)c(OC)c4)ccc3n2)CC1,.,47,.,.,.
COc1ccccc1N(CC(=O)Nc1cccc(C(F)(F)F)c1)S(C)(=O)=O,.,.,.,.,.
Cn1c(=O)[nH]c(=O)c2c1nc(NC1CCCCC1)n2Cc1ccccc1,.,39,.,.,52
COc1ccc(-n2c(SCC(=O)Nc3cc(C)on3)nc3c([nH]c4ccccc43)c2=O)cc1OC,.,.,.,.,72
SMILES,ADAM17 inh,NPR2 activator,FAS TE block,ADAM10 inh,GC-A act
CC(=O)c1cc(-c2ccc([N+](=O)[O-])cc2)c(=O)n2c1CCC2,.,.,/,.,.
COc1ccc(-c2cccc(-c3nc4ccc(Cl)cn4c3NC3CCCCC3)c2)cc1,.,49.5,.,.,43.5
Cc1cccc([C@@H]2[C@@H]3C(=O)N(Cc4ccccc4)C(=O)[C@@H]3[C@]3(Cc4ccccc4)C(=O)N(c4cccc(Cl)c4)C(=O)N23)c1,.,.,82,.,.
COc1ccc(CN2CCC(CNC(=O)NCc3ccccc3)CC2)cc1,.,.,/,.,.
N#Cc1ccc(Nc2nc(-c3ccc(O)cc3O)cs2)cc1C(F)(F)F,/,/,61,/,/
CCOc1ccc(S(=O)(=O)NC(C)(C)C)cc1-c1nc2c(C(C)(C)C)nn(C)c2c(=O)[nH]1,.,60,.,.,57
Cc1cc(NC(=O)COC(=O)COc2ccc(C(=O)c3ccccc3)cc2)no1,.,.,.,.,64
COc1ccc(Nc2c3c(c(C#N)c4nc5ccccc5n24)CCC3)cc1,.,.,.,.,41
CCCNc1nc2c(c(=O)n(C)c(=O)n2C)n1Cc1ccc(F)cc1,.,41,.,.,.
CCn1c(SCC(=O)Nc2nc(-c3ccc(C)cc3)cs2)nnc1-c1ccccc1O,14.8,.,.,.,.
COc1ccccc1CNC(=O)c1cc(-c2ccccc2)nn1CC1CC(c2cccc([N+](=O)[O-])c2)=NO1 (centres undefined),.,.,.,20,.
CCCCNC(=O)CSc1nc2ccsc2c(=O)n1C1CCN(C(=O)OCC)CC1,.,.,.,20,.
C=CCn1c(SCc2c(C(=O)OC)sc(N)c2C(=O)OC)nnc1-c1ccc(Br)cc1,.,.,.,20,.
COc1ccc(S[C@]2(C(=O)N3CCCC3)CC(=O)N(P(=O)(OC)OC)[C@@H]2c2ccc(OC)cc2)cc1,.,.,/,.,.
C[C@@H]1OC(C2CCCCC2)N(C)[C@H]2C[C@H]3c4[nH]c5cccc(-c6ccccc6)c5c4CCN3C(=O)[C@@H]12 (some centres undefined),.,.,/,.,.
COc1cc(OC)c2c(O)c3c(=O)cc(C)oc3c(-c3c(OC)cc4cc5c(c(O)c4c3O)C(=O)CC(C)(O)O5)c2c1 (centres undefined),.,.,/,.,.
CCOC(=O)CNCCC(=O)c1ccc(Br)cc1,.,.,.,.,49
COCCCNC(=O)Cn1cc2c(n1)CCCCC2,.,.,.,.,.
COc1ccc(OC)c(-n2c(SCC(=O)Nc3cccc(S(N)(=O)=O)c3)nc3ccccc3c2=O)c1,.,37.0,.,.,.
NS(=O)(=O)c1ccc(NC(=O)N2c3ccccc3Sc3ccccc32)cc1,.,.,/,.,.
O=C(C1=C[C@@H](c2ccc(C(F)(F)F)cc2)C[C@@H](OCc2ccc(CO)cc2)O1)N1CCN(Cc2ccc3c(c2)OCO3)CC1,.,.,.,28,.
C=CCOC(=O)COc1ccc2c(C)c(C)c(=O)oc2c1,.,.,.,.,.
Cc1ccc(S(=O)(=O)Nc2ccc(N(C)C)cc2)cc1,.,.,.,.,.
C=CCC[C@H](Cc1ccc(F)cc1)C(=O)OC[C@@H](NC(=O)[C@@H](CC=C)CC(=O)N[C@@H](CO)Cc1ccccc1)C(C)(C)C,.,.,.,20,.
Cc1csc(NC(=O)c2ccc(COc3cccc(Cl)c3)o2)n1,.,41,/,.,.
Cc1ccc(CNc2nc(-c3cccs3)nc3ccccc23)cc1,.,39.2,.,.,.
C#CCN(C[C@@H]1[C@@H](OC(=O)Nc2cccs2)[C@@H](OC(=O)Nc2cccs2)Cn2c(=O)ccc(=O)n21)S(=O)(=O)c1ccc(C)cc1,10,.,.,.,.

# Screening data (PubChem BioAssay)
